Results reported in PubChem BioAssay AID504333 (National Center for Advancing Translational Sciences (NCATS), 2011).
Screen size: about 360,000 compounds; about 16,000 (4.4%) were called active. About 9% were inconclusive and are not listed. The call rests on the fitted dose curve; in most records, active means well fitted inhibition curve with a large enough effect; inconclusive means small, poorly fitted or top-dose-only effect; inactive means no such curve, though single readings can be large or run the other way. The list comes from a sample in which actives are over-represented; it also holds similar structures and randomly drawn compounds.

What follows are compounds tested against Bromodomain adjacent to zinc finger domain protein 2B (Homo sapiens) (UniProt Q9UIF8) (assay: qHTS Assay for Inhibitors of BAZ2B). Conditions: AlphaScreen BAZ2B-H3K14Ac peptide displacement; series mostly up to 114 µM; activity change, negative = inhibition: at the top concentration.
In short: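 Compounds, titrated to a top concentration of 110 uM, were incubated 30 min at room temperature with preformed BAZ2B/acetyl-K14 H3 peptide complex (50 nM each). Proximity signal was measured by AlphaScreen after 20 min with beads.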
Further: nearly all actives have a fitted effect of over 60% in size.
On the % scale 0 is the no-effect control and ±100 the full control effect; potency means the concentration at half of the fitted maximal effect.

Sequence of Bromodomain adjacent to zinc finger domain protein 2B (Homo sapiens) (Q9UIF8 whole entry, looked up, the tested form may be a part): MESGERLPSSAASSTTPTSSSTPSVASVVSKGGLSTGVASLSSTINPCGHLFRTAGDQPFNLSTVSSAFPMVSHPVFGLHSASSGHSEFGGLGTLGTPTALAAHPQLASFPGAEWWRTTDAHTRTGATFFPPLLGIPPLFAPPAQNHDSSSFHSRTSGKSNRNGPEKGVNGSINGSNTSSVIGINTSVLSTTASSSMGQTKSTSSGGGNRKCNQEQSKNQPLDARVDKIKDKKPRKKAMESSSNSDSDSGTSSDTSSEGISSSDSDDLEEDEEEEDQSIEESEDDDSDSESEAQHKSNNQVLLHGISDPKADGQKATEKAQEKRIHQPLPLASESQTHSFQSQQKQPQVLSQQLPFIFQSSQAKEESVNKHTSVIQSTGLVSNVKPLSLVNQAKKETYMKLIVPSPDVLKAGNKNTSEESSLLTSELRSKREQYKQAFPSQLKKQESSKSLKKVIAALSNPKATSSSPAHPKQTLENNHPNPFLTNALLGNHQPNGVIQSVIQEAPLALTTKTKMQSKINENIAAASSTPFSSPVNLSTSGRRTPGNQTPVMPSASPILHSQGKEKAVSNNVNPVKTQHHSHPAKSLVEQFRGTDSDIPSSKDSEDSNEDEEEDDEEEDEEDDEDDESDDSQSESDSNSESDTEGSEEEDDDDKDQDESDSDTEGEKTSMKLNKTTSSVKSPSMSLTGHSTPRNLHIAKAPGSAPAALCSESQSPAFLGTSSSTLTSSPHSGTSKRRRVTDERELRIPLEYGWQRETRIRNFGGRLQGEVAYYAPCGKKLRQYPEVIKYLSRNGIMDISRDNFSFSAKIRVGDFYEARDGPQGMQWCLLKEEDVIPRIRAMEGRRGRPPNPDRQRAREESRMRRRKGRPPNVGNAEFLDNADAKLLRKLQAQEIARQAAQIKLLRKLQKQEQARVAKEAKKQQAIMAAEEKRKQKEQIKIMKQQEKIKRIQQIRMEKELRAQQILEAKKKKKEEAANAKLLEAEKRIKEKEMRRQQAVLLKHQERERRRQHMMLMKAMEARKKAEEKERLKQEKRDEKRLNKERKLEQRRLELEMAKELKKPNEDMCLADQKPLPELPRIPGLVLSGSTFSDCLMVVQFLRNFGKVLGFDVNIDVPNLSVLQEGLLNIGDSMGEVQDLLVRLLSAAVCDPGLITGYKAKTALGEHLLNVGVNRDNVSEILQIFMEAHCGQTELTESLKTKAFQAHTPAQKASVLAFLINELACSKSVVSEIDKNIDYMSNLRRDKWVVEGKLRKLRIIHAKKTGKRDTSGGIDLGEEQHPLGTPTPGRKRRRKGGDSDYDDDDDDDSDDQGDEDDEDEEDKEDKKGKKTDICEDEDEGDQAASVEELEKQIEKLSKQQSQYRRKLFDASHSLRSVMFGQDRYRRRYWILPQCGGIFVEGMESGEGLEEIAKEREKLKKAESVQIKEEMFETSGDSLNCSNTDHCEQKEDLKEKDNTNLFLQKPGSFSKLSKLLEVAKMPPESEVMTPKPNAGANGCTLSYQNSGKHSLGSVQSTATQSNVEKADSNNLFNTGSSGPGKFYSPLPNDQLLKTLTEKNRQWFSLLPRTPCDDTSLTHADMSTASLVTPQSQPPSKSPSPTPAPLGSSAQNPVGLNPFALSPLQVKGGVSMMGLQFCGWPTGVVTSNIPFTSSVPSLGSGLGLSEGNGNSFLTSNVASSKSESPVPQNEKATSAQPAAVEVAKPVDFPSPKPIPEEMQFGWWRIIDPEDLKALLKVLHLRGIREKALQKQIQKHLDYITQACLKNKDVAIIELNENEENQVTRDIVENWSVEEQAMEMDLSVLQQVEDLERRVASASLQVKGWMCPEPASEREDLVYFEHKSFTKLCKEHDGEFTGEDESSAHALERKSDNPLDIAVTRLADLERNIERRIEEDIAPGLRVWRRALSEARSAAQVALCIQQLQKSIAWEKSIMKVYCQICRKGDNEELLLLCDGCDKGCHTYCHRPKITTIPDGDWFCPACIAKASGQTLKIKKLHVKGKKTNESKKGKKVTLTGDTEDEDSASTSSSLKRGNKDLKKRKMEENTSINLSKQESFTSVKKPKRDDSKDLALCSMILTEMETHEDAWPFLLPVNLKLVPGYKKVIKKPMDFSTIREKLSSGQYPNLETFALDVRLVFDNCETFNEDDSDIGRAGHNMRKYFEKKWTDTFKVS

Row | Structure (SMILES) | activity change, negative = inhibition | Potency
1 | O=C(NNc1c2ccccc2nc2ccccc12)c1cc2ccccc2cc1O | – | 8.91 µM (active)
2 | CCC(=O)N1CCc2cc(Br)cc(S(=O)(=O)NCc3ccc(Cl)cc3)c21 | -12.3% (inactive) | –
3 | O=C(Cn1c(=O)nc(-c2ccccc2)c2cc(Cl)ccc21)NCc1ccc(Cl)cc1 | -12.4% (inactive) | –
4 | Cc1oc2ncnc(N3CCCCC3)c2c1C(=O)N1CCN(c2cccc(Cl)c2)CC1 | -16.4% [at 57.1 µM] (inactive) | –
5 | S=C(NCCc1ccccc1)Nc1ccccc1 | -12.7% (inactive) | –
6 | COc1ccc(CC(=O)NCCc2sc3nc(-c4ccc(OC)cc4)nn3c2C)cc1 | -5% (inactive) | –
7 | Cc1c(NS(=O)(=O)c2ccc(NC3CCCC3)c([N+](=O)[O-])c2)c(=O)n(-c2ccccc2)n1C | -27.8% (inactive) | –
8 | CCn1c(SCC(=O)c2ccc3ccccc3c2)nnc1-c1cccs1 | -3.48% (inactive) | –
9 | CCOc1cccc(NC(=O)CSc2ncc(-c3ccc(Cl)cc3)[nH]2)c1 | -26.2% (inactive) | –
10 | COc1cc2c(cc1OC)C(c1ccccc1Br)NC(=O)C2 (stereo not drawn) | -6.18% (inactive) | –
11 | Cc1ccc(C(=O)NC(=S)Nc2ccc(N3CCOCC3)cc2)cc1 | – | 14.1 µM (active)
12 | COc1ccccc1C(=O)N1CCN=C1SCc1cccnc1 | -5.61% (inactive) | –
13 | COc1cccc(NC(=O)C(=O)NCC(c2ccc3c(c2)OCO3)N2CCN(C)CC2)c1 (stereo not drawn) | 3.37% (inactive) | –
14 | O=C(CCCOc1ccccc1)Nc1cccc(C(=O)O)c1 | 0.447% (inactive) | –
15 | CCOc1ccccc1N(CC)C(=O)Nc1cn(C)c(=O)c2ccccc12 | 6.05% (inactive) | –
16 | O=C(CCc1nc(CN2CCN(S(=O)(=O)c3ccc(Br)cc3)CC2)no1)N1CCCCC1 | -19.9% (inactive) | –
17 | CC(=O)c1c(C)n(-c2ccc(N(C)C)cc2)c2ccc(OCC(N)=O)cc12 | – | 50.1 µM (active)
18 | O=C(O)C1CCN(c2ccc([N+](=O)[O-])cc2[N+](=O)[O-])CC1 | – | 56.2 µM (active)
19 | Cc1cc(C)cc(-n2c(SCC(=O)NCC3CCCO3)nc3c([nH]c4ccccc43)c2=O)c1 (stereo not drawn) | -1.42% (inactive) | –
20 | COc1ccc(C(=O)NNc2cc(C)nc(NNC(=O)c3ccc(OC)cc3)n2)cc1 | 17.5% (inactive) | –
21 | Oc1ccc(Br)cc1/C=N/Nc1ccccn1 | – | 31.6 µM (active)
22 | Cc1cccc(N2CCN(C(=O)Cn3ncc4c5ccccc5n(C)c4c3=O)CC2C)c1 (stereo not drawn) | 1.15% (inactive) | –
23 | CCOc1ccc(C(NC(=O)c2cc(OC)c(OC)c(OC)c2)c2cc(Cl)c3cccnc3c2O)cc1 (stereo not drawn) | 4.51% (inactive) | –
24 | O=C(NCc1cccnc1)C(=O)Nc1nc(-c2ccccc2)cs1 | -7.21% (inactive) | –
25 | COc1ccc2oc(=N)c(C(=O)Nc3ccc(Br)cc3)cc2c1 | -3.61% (inactive) | –
26 | CC(C)NC(=S)NN=C1CCCCCCCCCCC1 | – | 35.5 µM (active)

Row | Structure (SMILES) | activity change, negative = inhibition | Potency
27 | Cn1cccc1/C=C1\SC(=S)N(NC(=O)c2ccc(Cl)cc2)C1=O | – | 12.6 µM (active)
28 | Cc1cccnc1NC(=O)c1cccc(S(=O)(=O)N2CCN(c3ccc(F)cc3)CC2)c1 | -30.1% (inactive) | –
29 | COc1cccc(CNC(=O)Cn2c(=O)c3cccn3c3ccc(F)cc32)c1OC | 4.05% (inactive) | –
30 | CCc1nnc(SCc2nc(-c3cccc(C)c3)oc2C)c2cc3sc(C)cc3n12 | -3.25% (inactive) | –
31 | Cc1cc(C)c(C2C3=C(Nc4c2c(C)nn4-c2ccccn2)c2ccccc2C3=O)c(C)c1 (stereo not drawn) | – | 10 µM (active)
32 | CCCCN(C)c1nnc(NC(=O)Nc2ccc(Br)c(C)c2)s1 | 1.07% (inactive) | –
33 | Cc1c(-c2nc(-c3ccc4c(c3)OCO4)no2)nnn1-c1ccc(Br)cc1F | -12.6% (inactive) | –
34 | Cc1cc(C(=O)N/N=C/c2ccc(O)c([N+](=O)[O-])c2)c(C)n1-c1ccc(F)cc1 | – | 50.1 µM (active)
35 | CCOC(=O)COc1cc(OCC(=O)OCC)c2c(=O)cc(-c3ccccc3)oc2c1 | 3.07% (inactive) | –
36 | CN1C2CCC1CC(NC(=O)c1ccc([N+](=O)[O-])cc1)C2 (stereo not drawn) | -7.51% (inactive) | –
37 | CC(=O)N1CCCc2cc(S(=O)(=O)Nc3ccc(Cl)cc3F)ccc21 | -5.37% (inactive) | –
38 | O=C(Nc1ccc(NC(=O)c2ccccc2F)cc1)c1ccccc1F | – | inactive
39 | Cc1ccccc1CSc1nnc(-c2cccnc2)n1N | 1.75% (inactive) | –
40 | CC1(C(=O)NCCc2c[nH]c3ccccc23)C=CC2(CCCCC2)N1C(=O)c1ccccc1 (stereo not drawn) | -37.5% (inactive) | –
41 | CN(C)CCOC1c2ccccc2-c2ccccc21 | -16.4% (inactive) | –
42 | CCOc1cccc(-c2nn3c(-c4ccccn4)nnc3s2)c1 | – | 50.1 µM (active)
43 | COc1ccc(OC)c(CCNC(=O)c2nn(C)c3c2CS(=O)(=O)c2ccccc2-3)c1 | -27.6% (inactive) | –
44 | O=C(/C=C/c1ccco1)NC(=S)Nc1ccccc1Br | -36.4% (inactive) | –
45 | CC(C)(C)OC(=O)N1CCC(c2c(C(=O)NCCc3ccsc3)cnn2-c2ccc(F)cc2F)CC1 | -1.06% [at 57.1 µM] (inactive) | –
46 | COC(=O)c1ccc(Cn2c(SCC(=O)N(C)c3ccccc3)nc3ccccc32)cc1 | -17.4% (inactive) | –
47 | O=C(c1ccc(Br)cc1)N(Cc1cccs1)c1ccc(F)cc1 | -3.77% (inactive) | –
48 | Cc1ccc(NC(=O)CSc2nc3ccccc3c3nc(CCn4cncc4C)nn23)cc1F | -16.9% (inactive) | –
49 | Cc1cc(C)c(NC(=O)CN2CCCCCC2)c(C)c1 | -4.99% (inactive) | –
50 | CCn1c(=O)c(=O)n(CC)c2cc(N3CCCCC3)c(NC(=O)c3cccc(F)c3)cc21 | 2.52% (inactive) | –
51 | CN1CCN(CCCCOc2cccc3ccccc23)CC1 | -14.2% (inactive) | –
52 | COc1ccc(Nc2ncc(C(=O)Nc3cc(C)ccc3OC)c3ccccc23)cc1 | -2.1% (inactive) | –

Row | Structure (SMILES) | activity change, negative = inhibition | Potency
53 | O=C(CN1CCCCCC1)Nc1c(Cl)cc(Cl)cc1Cl | -1.52% (inactive) | –
54 | COc1ccccc1Cn1c(CO)nc2ccccc21 | -9% (inactive) | –
55 | Oc1c(Br)cccc1/C=N/Nc1c(F)c(F)c(F)c(F)c1F | -1.1% (inactive) | –
56 | CCOC(=O)c1cnc2c(C)cc(Cl)cc2c1NCCc1ccc(OC)c(OC)c1 | 8.49% (inactive) | –
57 | COC(=O)C1=C(C)N(C(C)c2ccccc2)C(=O)/C1=C\c1ccco1 (stereo not drawn) | – | 20 µM (active)
58 | Cc1ccc(C(=O)NC(=S)Nc2ccccc2C)cc1 | – | 89.1 µM (active)
59 | COc1ccc(C2C(C(C)=O)=C(O)C(=O)N2CCc2c[nH]c3ccccc23)cc1 (stereo not drawn) | – | 56.2 µM (active)
60 | Cc1ccccc1NC(=O)Cn1cc(C(=O)c2cccs2)c2ccccc21 | -0.676% (inactive) | –
61 | Cc1cnc(NC(=O)c2ccccn2)s1 | – | 35.5 µM (active)
62 | CN(C)c1ccc(/C=C2\NC(=S)N(Cc3ccccc3)C2=O)cc1 | – | 28.2 µM (active)
63 | CCOc1ccc(C2C(=O)N(C3CCCCC3)CC(=O)N2CCC2=CCCCC2)cc1OC (stereo not drawn) | -23.7% (inactive) | –
64 | CC(=O)c1sc(N/N=C\c2ccc(C)cc2)nc1C | -3.67% (inactive) | –
65 | O=C(O)c1cccc(NC(=S)N/N=C/c2c[nH]c3ccccc23)c1 | -21.7% (inactive) | –
66 | CC(C)c1cc(CN2CCOCC2)cc(C(C)C)c1O | -16.3% (inactive) | –
67 | CCCCNC(=O)c1ccc2c(c1)NC(=O)C(C(C)C)N2 (stereo not drawn) | -2.58% (inactive) | –
68 | Cc1csc(=NC(=O)c2ccccc2)n1CCO | 3.79% (inactive) | –
69 | CCCN1CCc2nc(N3CCN(C)CC3)ncc2C1 | 3.12% (inactive) | –
70 | COc1ccc(N2CCN(Cc3nnc(-c4ccccc4)o3)CC2)cc1 | -35.9% (inactive) | –
71 | O=[N+]([O-])c1c(NCCO)cc(Sc2nc3ccccc3s2)c2nonc12 | -0.619% (inactive) | –
72 | C/C(=N\Nc1cccc(C(=O)O)c1)c1ccc2c(c1)Nc1ccccc1S2 | – | 44.7 µM (active)
73 | CCOC(=O)c1c(NC(=O)c2ccc(S(=O)(=O)N3CCCC(C)C3)cc2)sc2c1CCN(C(C)C)C2 (stereo not drawn) | 1.44% (inactive) | –
74 | OC(CNCc1ccc2c(c1)OCO2)COc1ccccc1 (stereo not drawn) | -13.4% (inactive) | –
75 | CCc1nnc2c3ccccc3nc(N3CCN(c4ccc(C)cc4C)CC3)n12 | 4.68% [at 57.1 µM] (inactive) | –
76 | CCc1nc2nc(C)cc(Nc3ccc(F)c(Cl)c3)n2n1 | 1.95% (inactive) | –
77 | Cc1cc(/C=C2/SC(=O)N(CC(=O)OC(C)C)C2=O)c(C)n1C | -4.3% (inactive) | –
78 | COc1cc(OC)c2ccc(=O)oc2c1C(CCN1CCN(c2ccccc2)CC1)c1ccc2c(c1)OCO2 (stereo not drawn) | – | 25.1 µM (active)

Row | Structure (SMILES) | activity change, negative = inhibition | Potency
79 | O=C(CN1CCCC1)N1CCN(c2ccccc2)CC1 | -2.41% (inactive) | –
80 | COc1ccc(NC(=O)c2ccc3nc(C(C)C)oc3c2)cc1OC | 0.556% (inactive) | –
81 | COc1ccc(-c2cc(C(=O)NC(Cc3c[nH]c4ccccc34)C(=O)O)c(C)o2)cc1OC (stereo not drawn) | – | 50.1 µM (active)
82 | CNC(=O)c1cc2c(ccc3ccccc32)oc1=N | 4.85% (inactive) | –
83 | O=C(CSc1nnc(-c2ccncc2)n1-c1ccccc1)Nc1ccc(Cl)c(Cl)c1 | 2.59% (inactive) | –
84 | O=C(COc1ccc(Cl)cc1)Nc1ccc2c(c1)OCO2 | 3.44% (inactive) | –
85 | COc1ccc(-c2nc(SCC(=O)N3CCCCC3C)n[nH]2)cc1 (stereo not drawn) | 2.94% (inactive) | –
86 | O=C(CSc1nc2ccccc2c(=O)[nH]1)Nc1nc(-c2ccc(Br)cc2)cs1 | – | 79.4 µM (active)
87 | CCN1CCN(C2CCCCC2NS(=O)(=O)c2ccc(Cl)cc2)CC1 (stereo not drawn) | -4.4% [at 57.1 µM] (inactive) | –
88 | Clc1ccc(N/N=C/c2cccs2)nn1 | – | 50.1 µM (active)
89 | CC(CC(=O)N1CCN(c2ccccc2)CC1)c1ccccc1 (stereo not drawn) | 2.9% (inactive) | –
90 | COc1ccc(-c2csc(Nc3ccc(O)cc3)n2)cc1 | – | 35.5 µM (active)
91 | Cc1cc(C(=O)N/N=C/c2cc([N+](=O)[O-])cc(C)c2O)n[nH]1 | – | 25.1 µM (active)
92 | Brc1ccc(OCCn2ccnc2)cc1 | -4.22% (inactive) | –
93 | CCCCN(CC)CCCNC(=O)c1nn(C)c2c1CSc1ccccc1-2 | 5.53% (inactive) | –
94 | CCOC(=O)c1c(C)[nH]c(C)c1S(=O)(=O)N1CCCC(C(=O)NCc2ccccc2Cl)C1 (stereo not drawn) | -21.1% (inactive) | –
95 | CCc1ccccc1NC(=O)CSc1nc(C)c(C(=O)Nc2ccccc2)c(-c2ccc(Cl)cc2)c1C#N | 0.0077% (inactive) | –
96 | CSc1ncc(C(=O)NCc2ccccc2Cl)c(C(F)(F)F)n1 | 12.8% (inactive) | –
97 | CCOc1ccc(NC(=O)c2c(NCc3cccc(OC)c3OC)sc3c2CCC3)cc1 | -1.31% (inactive) | –
98 | CCOc1cccc2cc(-c3cn4c(n3)sc3cc(C)ccc34)c(=O)oc12 | -17.3% (inactive) | –
99 | CCCc1cc(=O)n2[nH]c(NCc3ccc(CC)cc3)nc2n1 | -3.81% (inactive) | –
100 | Cc1cc(C)cc(NC(=O)CCS(=O)(=O)c2cc3c4c(c2)CCN4C(=O)CC3)c1 | 5.77% (inactive) | –
101 | CCCN1CCN(CCCNC(=O)c2ccc3nc(Cc4ccccc4)oc3c2)CC1 | -14.6% (inactive) | –
102 | CC1Cc2cc(S(=O)(=O)CCC(=O)Nc3ccc(F)c(Cl)c3)ccc2N1C(=O)C1CC1 (stereo not drawn) | -6.1% (inactive) | –
103 | C[C@]1(C(=O)NCCc2c[nH]c3ccccc23)C=C[C@@H](Cc2ccccc2)N1C(=O)c1ccccc1 | – | 79.4 µM (active)
